Measurements reported in the supplement of paper PMC4022240.
± gives the standard deviation.

T1: HaloTag-ATRX ADD domain (163-292)
T1 chain: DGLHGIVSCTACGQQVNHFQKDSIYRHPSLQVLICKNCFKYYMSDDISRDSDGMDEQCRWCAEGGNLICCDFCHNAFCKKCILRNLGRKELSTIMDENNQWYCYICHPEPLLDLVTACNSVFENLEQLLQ


How the values were obtained:
Experiment in all cases: peptide microarray binding signal (635 nm), min-max normalized on array (fraction of array maximum); higher = stronger binding
[1] = target: T1, HaloTag-ATRX ADD domain (163-292)
Outline: (§1)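 Binding signal is the mean intensity of triplicate spots, min-max scaled within each library. Histone 13-mer peptide–cellulose conjugates were spotted in triplicate on nitrocellulose with a Cy3 tracer and blocked overnight at 4°C. Probing lasted 1 h at 4°C, either with biotin-labelled HaloTag reader fusions (10 nM to 1 μM) and streptavidin-Alexa Fluor 647 or with rabbit histone antibodies (1:10,000 to 1:2,000) and anti-rabbit Alexa 647. An Axon GenePix 4000B read signal at 635 nm and misprints at 532 nm.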

[2] = target: HaloTag-ING2 PHD (mouse Ing2 200-280)
Outline: as §1

[3] = target: anti-H3K4me3 antibody ab8580
Outline: as §1

[4] = target: anti-H3K9me3 antibody ab8898
Outline: as §1

[5] = peptide region: Unmod H3 variant, binder concentration: 50 nM
[6] = peptide region: Unmod H3 variant, binder concentration: 500 nM
[7] = peptide region: Unmod H3 variant, binder concentration: 10 nM
[8] = peptide region: Unmod H3 variant, binder concentration: 100 nM
[9] = peptide region: Unmod H3 variant, binder concentration: 1:2,000 dilution
[10] = peptide region: Unmod H3 variant, binder concentration: 1:10,000 dilution
[11] = peptide region: Unmod H2B variant, binder concentration: 50 nM
[12] = peptide region: Unmod H2B variant, binder concentration: 500 nM
[13] = peptide region: Unmod H2B variant, binder concentration: 10 nM
[14] = peptide region: Unmod H2B variant, binder concentration: 100 nM
[15] = peptide region: Unmod H2B variant, binder concentration: 1:2,000 dilution
[16] = peptide region: Unmod H2B variant, binder concentration: 1:10,000 dilution

Binder	peptide microarray binding signal [1, 5]	peptide microarray binding signal [1, 6]	peptide microarray binding signal [2, 7]	peptide microarray binding signal [2, 8]	peptide microarray binding signal [3, 9]	peptide microarray binding signal [3, 10]	peptide microarray binding signal [4, 9]	peptide microarray binding signal [4, 10]	peptide microarray binding signal [1, 11]	peptide microarray binding signal [1, 12]	peptide microarray binding signal [2, 13]	peptide microarray binding signal [2, 14]	peptide microarray binding signal [3, 15]	peptide microarray binding signal [3, 16]	peptide microarray binding signal [4, 15]	peptide microarray binding signal [4, 16]
ARTKQTARKSTGG [Unmod H3 variant A R T K Q T A R K S T G G]	0.00445 ± 0.00012	0.00991 ± 0.00023	0.00824 ± 0.00015	0.01502 ± 0.00015	0.0014 ± 4.3e-05	0.00205 ± 7.6e-05	0.00101 ± 3.2e-05	0.00115	–	–	–	–	–	–	–	–
EGTKAVTKYTSAK [Unmod H2B variant E G T K A V T K Y T S A K]	–	–	–	–	–	–	–	–	0.0108 ± 0.00025	0.0351 ± 0.00073	0.00776 ± 0.00021	0.0322 ± 0.0032	0.00196 ± 9.7e-05	0.0028 ± 0.00015	0.000544 ± 1.7e-05	0.00115
TGGKAPRKQLATK [Unmod H3 variant T G G K A P R K Q L A T K]	0.00389 ± 0.00042	0.00729 ± 0.00021	0.00788 ± 0.00069	0.00985 ± 0.00081	0.00126 ± 8.1e-05	0.001541 ± 1.5e-05	0.000876 ± 2.6e-05	0.000807	–	–	–	–	–	–	–	–
EGTKAVTKYTSSK [Unmod H2B variant E G T K A V T K Y T S S K]	–	–	–	–	–	–	–	–	0.00473 ± 0.00015	0.00681 ± 0.00052	0.00561 ± 0.00046	0.01276 ± 6.8e-05	0.00121 ± 0.00013	0.001712 ± 1.6e-05	0.000468 ± 9e-06	0.000923 ± 9.6e-06
YSKRSTISSREIQ [Unmod H2B variant Y S K R S T I S S R E I Q]	–	–	–	–	–	–	–	–	0.01006 ± 2.8e-05	0.0303 ± 0.0022	0.0109 ± 0.00062	0.0429 ± 0.0047	0.00225 ± 0.00019	0.00211 ± 6.7e-05	0.00103 ± 2.2e-05	0.0015 ± 2.5e-05
DIFERIASEASRL [Unmod H2B variant D I F E R I A S E A S R L]	–	–	–	–	–	–	–	–	0.00655 ± 0.00034	0.00648 ± 0.00023	0.00454 ± 0.00011	0.0142 ± 0.0098	0.000793 ± 2.2e-05	0.00177 ± 2.9e-05	0.000453 ± 1.5e-05	0.001211 ± 1.2e-05
NSFVTDIFERIAS [Unmod H2B variant N S F V T D I F E R I A S]	–	–	–	–	–	–	–	–	0.00646 ± 0.0003	0.0141 ± 0.00044	0.00483 ± 0.00011	0.00815 ± 0.00095	0.00238 ± 0.00045	0.00308 ± 0.00038	0.000936 ± 2e-05	0.00208 ± 9.6e-05
PGELAKHAVSEGT [Unmod H2B variant P G E L A K H A V S E G T]	–	–	–	–	–	–	–	–	0.01009 ± 9.9e-05	0.0228 ± 0.001	0.0117 ± 0.00035	0.0287 ± 0.0019	0.0133 ± 0.0011	0.0163 ± 0.00093	0.00447 ± 0.00018	0.00484 ± 7.1e-05
GISSKAMSIMNSF [Unmod H2B variant G I S S K A M S I M N S F]	–	–	–	–	–	–	–	–	0.0103 ± 0.00033	0.0293 ± 0.0012	0.011 ± 0.0025	0.0429 ± 0.016	0.00194 ± 0.00057	0.00228 ± 0.00014	0.000936 ± 5e-05	0.00144 ± 2.8e-05
AMSIMNSFVTDIF [Unmod H2B variant A M S I M N S F V T D I F]	–	–	–	–	–	–	–	–	0.0108 ± 0.0002	0.0253 ± 0.001	0.01188 ± 7.7e-05	0.0239 ± 0.0025	0.00882 ± 0.0011	0.0132 ± 0.00021	0.00523 ± 0.00065	0.00571 ± 0.00035
NSFVNDIFERIAG [Unmod H2B variant N S F V N D I F E R I A G]	–	–	–	–	–	–	–	–	0.00721 ± 0.00059	0.00671 ± 0.00013	0.00364 ± 0.00012	0.003827 ± 3.3e-05	0.00198 ± 0.00015	0.002339 ± 2.1e-05	0.00074 ± 6.4e-06	0.001614 ± 1.6e-05
IAGEASRLAHYNK [Unmod H2B variant I A G E A S R L A H Y N K]	–	–	–	–	–	–	–	–	0.0147 ± 0.00017	0.0384 ± 0.0025	0.0361 ± 0.0036	0.0742 ± 0.0014	0.00521 ± 0.00045	0.00633 ± 0.00022	0.00217 ± 5.9e-05	0.00259 ± 4.6e-05
TARKSTGGKAPRK [Unmod H3 variant T A R K S T G G K A P R K]	0.00552 ± 0.00053	0.0118 ± 0.00044	0.00633 ± 0.00044	0.019 ± 0.0047	0.001 ± 4.5e-05	0.00114 ± 1.2e-05	0.000664 ± 1.2e-05	0.000923 ± 9.6e-06	–	–	–	–	–	–	–	–
KHAVSEGTKAVTK [Unmod H2B variant K H A V S E G T K A V T K]	–	–	–	–	–	–	–	–	0.00533 ± 0.00061	0.00738 ± 0.00021	0.00406 ± 5.6e-05	0.0122 ± 0.00094	0.000906 ± 6.3e-05	0.0012 ± 3.2e-05	0.000378 ± 7.5e-06	0.000865 ± 9e-06
DIFERIAGEASRL [Unmod H2B variant D I F E R I A G E A S R L]	–	–	–	–	–	–	–	–	0.0112 ± 0.00018	0.0406 ± 0.0012	0.013 ± 0.00037	0.0336 ± 0.00077	0.00406 ± 0.00012	0.00548 ± 0.00027	0.00234 ± 0.00013	0.003113 ± 2.6e-05
AMGIMNSFVNDIF [Unmod H2B variant A M G I M N S F V N D I F]	–	–	–	–	–	–	–	–	0.0068 ± 0.00037	0.0162 ± 0.0016	0.0083 ± 0.00011	0.0126 ± 0.00023	0.00362 ± 0.00022	0.00548 ± 0.00033	0.00285 ± 0.0002	0.00311 ± 5.3e-05
ATKAARKSAPATG [Unmod H3 variant A T K A A R K S A P A T G]	0.00646 ± 0.00048	0.0104 ± 0.0015	0.00776 ± 0.00056	0.015 ± 0.0022	0.00119 ± 3.4e-05	0.001712 ± 1.6e-05	0.00142 ± 9.9e-05	0.00127 ± 1.3e-05	–	–	–	–	–	–	–	–
EIQTAVRLLLPGE [Unmod H2B variant E I Q T A V R L L L P G E]	–	–	–	–	–	–	–	–	0.0176 ± 0.00047	0.041 ± 0.0018	0.0245 ± 0.0014	0.0434 ± 0.0033	0.00893 ± 0.00076	0.0164 ± 0.00068	0.00628 ± 0.00047	0.0106 ± 0.0002
PRKQLATKAARKS [Unmod H3 variant P R K Q L A T K A A R K S]	0.00345 ± 4.2e-05	0.0108 ± 0.00017	0.00722 ± 0.00031	0.0163 ± 0.00099	0.00119 ± 3.4e-05	0.0012 ± 1.2e-05	0.000785 ± 1.3e-05	0.000923 ± 9.6e-06	–	–	–	–	–	–	–	–
YNKRSTITSREIQ [Unmod H2B variant Y N K R S T I T S R E I Q]	–	–	–	–	–	–	–	–	0.00837 ± 0.00045	0.0253 ± 0.0034	0.0181 ± 0.00093	0.0337 ± 0.0033	0.00293 ± 0.00014	0.00382 ± 0.00016	0.000936 ± 1.5e-05	0.00213 ± 7.9e-05
